Results filed as inconclusive are left out. Values without a mark were called inactive. The call rests on the fitted dose curve; in most records, active means well fitted inhibition curve with a large enough effect; inconclusive means small, poorly fitted or top-dose-only effect; inactive means no such curve, though single readings can be large or run the other way.
The molecules below were run against Retinaldehyde dehydrogenase 3 (Homo sapiens) (UniProt P47895) (assay: qHTS for Inhibitors of the Aldehyde Dehydrogenase Family (ALDH1A3) Primary screen (AID 2061315;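 further: plate controls were DMSO vehicle for no effect and reference inhibitor for full effect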)). Conditions: ALDH inhibition qHTS; series mostly up to 56 µM; activity change, negative = inhibition: at the top concentration.

| SMILES | activity change, negative = inhibition |
| --- | --- |
| CCOC(=O)c1cnn(-c2ccccc2)c1NC(=O)c1cc2nc(-c3ccco3)cc(C(F)(F)Cl)n2n1 | -11.8% |
| O[C@@](Cc1ncc(CC2(C(F)(F)F)CC2)[nH]1)(c1ccc(-n2cccn2)cc1)C(F)(F)F | 39.9% |
| [N-]=[N+]=N[C@]1(CO)O[C@@H](n2ccc(=O)[nH]c2=O)[C@@H](O)[C@@H]1O | 1.38% |
| O=C(OC[C@H]1O[C@H](O[C@]2(CO)O[C@H](CO)[C@@H](O)[C@@H]2O)[C@H](O)[C@@H](O)[C@@H]1O)c1ccc(O)cc1 | 1.17% [at 28 µM] |
| N#CCc1ccc(O)cc1O[C@@H]1O[C@H](CO)[C@@H](O)[C@H](O)[C@H]1O | -0.815% |
| CC1CCC2C(=CCC(O)C2(C)C)C1(C)Cc1c(O)cc(CO)c(C=O)c1O (stereo unspecified) | 8.59% |
| CC(=O)OC1C(O)CC2(C)C(CCC(C)C23Cc2c(O)cc(CO)c(C=O)c2O3)C1(C)C (stereo unspecified) | 11.8% [at 28 µM] |
| C[C@@H]1CC[C@]2(C)C3(C)CC[C@@]2(OC3=O)[C@@]12C[C@H](c1ccoc1)OC2=O | 5.21% |
| C[C@@]12CC3(S(=O)(=O)O)OC(O1)[C@]1(COC(=O)c4ccccc4)[C@H]3C[C@]21O[C@@H]1O[C@H](CO)[C@@H](O)[C@H](O)[C@H]1O | -6.86% [at 28 µM] |
| CC(C)C1(O[C@@H]2O[C@H](CO)[C@@H](O)[C@H](O)[C@H]2O)CC=C(CO)CC1 (stereo partly specified) | 3.07% |
| C[C@@H]1O[C@@H](O[C@H]2[C@@H]3C=CO[C@@H](O[C@@H]4O[C@H](CO)[C@@H](O)[C@H](O)[C@H]4O)[C@@H]3[C@@]3(CO)O[C@@H]23)[C@H](O)[C@H](OC(=O)/C=C/c2ccc(O)cc2)[C@H]1OC(=O)/C=C/c1ccc(O)cc1 | -2.74% [at 16.9 µM] |
| C=C1CCC2C(C)(C)C(O)CCC2(C)C1CCC(C)CCOC(=O)CCC(=O)O (stereo unspecified) | 2.92% [at 28 µM] |
| COc1cc(/C=C/c2ccccc2)c(C(=O)O)c(O)c1CC=C(C)C | -8.3% |
| O=C(C[C@@H]1C(C(=O)O)=CO[C@@H](O[C@@H]2O[C@H](CO)[C@@H](O)[C@H](O)[C@H]2O)/C1=C\CO)OCCc1ccc(O)cc1 | 3.99% [at 28 µM] |
| COc1cc(/C=C/C(=O)O[C@@H]2C[C@@](O)(C(=O)O)C[C@@H](O)[C@@H]2O)ccc1O | -25.8% |
| COC1CC/C=C(\C)C(=O)Nc2cc(O)cc(c2)CC(C)CC(OC)C(O)C(C)/C=C(\C)C1OC(N)=O (stereo unspecified) | 6.77% [at 28 µM] |
| C=C1C(OC(C)=O)CCC2(C)CCC(C(C)(C)O)CC12 (stereo unspecified) | 6.81% |
| CC1(C)CC[C@]2(C(=O)O[C@@H]3O[C@H](CO[C@@H]4O[C@H](CO)[C@@H](O)[C@H](O)[C@H]4O[C@@H]4O[C@H](CO)[C@@H](O)[C@H](O)[C@H]4O)[C@@H](O)[C@H](O[C@@H]4O[C@H](CO)[C@@H](O)[C@H](O)[C@H]4O)[C@H]3O)CC[C@]3(C)C(=CCC4[C@@]5(C)CC[C@@H](O)[C@@](C)(C(=O)O[C@@H]6O[C@H](CO)[C@@H](O)[C@H](O)[C@H]6O)C5CC[C@]43C)[C@@H]2C1 (stereo partly specified) | 9.33% [at 11.2 µM] |
| C=CC(C)(C)C12Nc3c(ccc4c3OC(C)(C)C=C4)C1(O)CC1C(=O)N3CCCC3C(=O)N12 (stereo unspecified) | 0.799% [at 28 µM] |
| C[C@@H]1O[C@@H](O[C@H]2[C@H](OC(=O)[C@]34CCC(C)(C)C[C@H]3C3=CCC5[C@@]6(C)C[C@@H](O)[C@@H](O[C@@H]7O[C@H](CO)[C@@H](O)[C@H](O)[C@H]7O)[C@@](C)(CO)C6[C@H](O)C[C@@]5(C)[C@]3(C)CC4)OC[C@H](O)[C@@H]2O)[C@H](O)[C@H](O[C@@H]2OC[C@](O)(CO)[C@H]2O)[C@H]1O[C@@H]1OC[C@@H](O)[C@H](O[C@H]2O[C@H](C)[C@@H](O)[C@H](O)[C@@H]2O)[C@H]1O (stereo partly specified) | 2.17% [at 11.2 µM] |
| CC(C)C1CCC(CO)=CC1/C=C(\CO)C(=O)OCC1(O)CCC(C(C)C)C2C=C(C(=O)O)COC(=O)C21 (stereo unspecified) | -7.3% [at 28 µM] |
| C=C1C(O)CC2C(C(=O)O)=COC(O[C@@H]3O[C@H](COC(=O)c4ccc(O)cc4)[C@@H](O)[C@H](O)[C@H]3O)C12 (stereo partly specified) | 1.99% [at 28 µM] |
| C=C1C(=O)O[C@@H]2/C=C(/C)CC3C=C(C[C@H](OC(=O)/C(C)=C\C)[C@@H]12)C(=O)O3 (stereo partly specified) | -13.6% |
| C=C(C(=O)O)C1CC(O)C2(C)CCCC(C)(O)C2C1 (stereo unspecified) | -14.5% |
| O=C(C1=CCN2c3c(cccc31)OC[C@H]2CN1CCOCC1)c1cccc2ccccc12 | -16.1% |
| NC1CCC(Nc2cc(-c3cccc(NCc4cccc(F)c4)n3)c(Cl)cn2)CC1 (stereo unspecified) | 17.7% |

— PubChem BioAssay (NCATS)
